# High-throughput results as filed in PubChem BioAssay.
# C diff growth – C. difficile growth inhibition; Clostridium difficile clinical isolate growth, OD600, 24 h; stronger effect = lower value; growth activity, negative = inhibition, % at 16 µg/mL (by protocol); 86,000 tested, 0.25% active; AID 1259249;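 active = mean growth activity at or below -80% and every replicate also at or below -80%; inconclusive = mean at or below -80% but some replicate above -80%; inactive = mean growth activity above -80%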;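 also: 0% = DMSO wells and -100% = levofloxacin 16 µg/mL wells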
# Pf Dd2 inh – inhibitors of Plasmodium falciparum Dd2 growth; 94,000 tested, 2.3% active; AID 1159554; P. falciparum Dd2 growth, SYBR Green, 72 h; stronger effect = lower value; activity change, % at 10 µM; in the data active = activity change below about -80%; inconclusive = no clear call, values can overlap the other calls
# T cruzi growth-1 – T. cruzi proliferation inhibition; T. cruzi beta-gal in NIH3T3, GalScreen luminescence, 90 h; inhibition, % at 8.34 µM; 77,000 tested, 5.9% active; AID 624255;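 active = mean inhibition above about 93%, with at least 55% of replicates each passing it, limit read from the data, passing the limit was not always enough; inconclusive = only one of those two conditions holds; inactive = neither condition holds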
# T cruzi growth-2 – Trypanosoma cruzi proliferation inhibition; shares compounds with T cruzi growth-1; T. cruzi beta-gal in NIH3T3, GalScreen luminescence, 90 h; inhibition, % at 8.35 µM; 5,600 tested, 72% active;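 active = mean replicate inhibition above about 95% and at least 55% of replicates individually reaching it, limit read from the data; inconclusive = only one of the two criteria is met; inactive = neither criterion is met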
# T cruzi growth-3 – blocks T. cruzi growth in NIH3T3 host cells; shares compounds with T cruzi growth-1; T. cruzi beta-gal in NIH3T3, GalScreen luminescence, 90 h; inhibition, % at 2.09 µM; 5,600 tested, 21% active;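 active = mean inhibition above about 95%, with at least 55% of replicates also reaching it, limit read from the data; inconclusive = meets just one of the two conditions; inactive = meets neither condition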;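 also: plate controls were neutral control median for no effect and positive control median for full effect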
# NIH3T3 tox – kills mouse NIH/3T3 fibroblasts; cytotoxicity (signal decrease), % at 8.35 µM; 5,600 tested, 14% active; shares compounds with T cruzi growth-1; NIH/3T3 viability, CellTiter-Glo ATP luminescence, 90 h;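 active = mean signal decrease across replicates above about 35% based on untreated-well scatter, with enough replicates individually passing, limit read from the data; inconclusive = no rule stated though some were filed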;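 also: 0% = median of neutral control wells and 100% = median of positive control wells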
# 3T3 cytotox 2 – cytotoxicity in mouse NIH/3T3 fibroblasts. inhibition, % at 24.9 µM. NIH/3T3 viability, CellTiter-Glo ATP luminescence, 90 h. 5,600 tested, 56% active. AID 651744. shares compounds with T cruzi growth-1;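 active = mean loss of cell viability signal at or above a set limit, and enough replicates individually reaching it; inconclusive = meets only the mean limit or only the replicate share; inactive = meets neither condition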;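 also: 0% = median of neutral control wells and 100% = median of positive control wells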
# * = called active by the depositor; ? = inconclusive; nt = no result shown; + = active, no number. Hits are enriched below; roughly 6.7% of the tested compounds scored in any of these assays.
SMILES,C diff growth,Pf Dd2 inh,T cruzi growth-1,T cruzi growth-2,T cruzi growth-3,NIH3T3 tox,3T3 cytotox 2
O=C(C[C@@H]1CC[C@@H]2[C@H](COC[C@H](O)CN2CCc2ccccc2)O1)NCCCN1CCOCC1,8,3,-13,nt,nt,nt,nt
O=C(C[C@@H]1C[C@H]2c3cc(NC(=O)C4CCC4)ccc3O[C@H]2[C@H](CO)O1)NCc1cccc(F)c1,nt,2,51,nt,nt,nt,nt
C[C@H](CO)N1C[C@H](C)[C@@H](CN(C)C(=O)NC2CCCCC2)Oc2c(NC(=O)NC3CCCCC3)cccc2C1=O,1,17,18,nt,nt,nt,nt
COc1ccccc1-c1ccc([C@@H]2[C@H]3CN(C(=O)NC4CCCC4)CCCCN3[C@H]2CO)cc1,8,1,68,nt,nt,nt,nt
C[C@H](NC(=O)C[C@@H]1CC[C@@H]2[C@H](COC[C@H](O)CN2Cc2ccc(C(F)(F)F)cc2)O1)c1ccccc1,24,-26,168*,79,6,-3,23
C/C=C/c1ccc([C@@H]2[C@H](CO)N3CCCCN(C(=O)Nc4ccccc4F)C[C@@H]23)cc1,6,-65,63,nt,nt,nt,nt
CC(C)NC(=O)Nc1ccc2c(c1)C(=O)N([C@@H](C)CO)C[C@@H](C)[C@@H](CN(C)Cc1ccccc1)OCCCC[C@H](C)O2,-8,-41,103*,39,10,14,9
C[C@@H]1CN([C@@H](C)CO)S(=O)(=O)c2ccc(C3=CCCCC3)cc2O[C@H]1CN(C)C(=O)C1CCC1,2,-34,28,nt,nt,nt,nt
C[C@@H]1CN([C@H](C)CO)C(=O)c2cc(/C=C/c3ccccc3)cnc2O[C@@H]1CN(C)C(=O)CN1CCOCC1,-2,-26,nt,nt,nt,nt,nt
CN1c2ccc(Br)cc2[C@H]2[C@H](CCN2C(=O)Cc2cccnc2)[C@@H]1CO,4,-36,104,nt,nt,nt,nt
O=C(C1CCCC1)N1CCCCN2[C@H](CO)[C@H](c3ccc(-c4cccc(F)c4)cc3)[C@@H]2C1,-6,10,112*,113*,92,24,66*
O=C(C[C@@H]1C[C@@H]2c3cc(NC(=O)Nc4ccc(F)cc4)ccc3O[C@@H]2[C@@H](CO)O1)NC1CCCC1,nt,-39,-28,nt,nt,nt,nt
CCNC(=O)[C@H]1[C@H](CO)[C@H]2Cn3c(cccc3=O)[C@H]2N1CC1CCCCC1,nt,nt,+,39,8,0,-1
CN1C(=O)c2cc(NC(=O)c3ccc(F)c(F)c3)ccc2OC[C@@H]2O[C@@H](CC(=O)N[C@@H]3CCN(Cc4ccccc4)C3)CC[C@H]21,9,nt,101*,108*,64,1,0
CN(C)C(=O)c1ccc(-c2ccc3c(c2)[C@H]2[C@H](CCN2C(=O)C2CCOCC2)[C@@H](CO)N3C)cc1,1,4,101*,98*,70,-7,-3
C[C@H](CO)N1C[C@H](C)[C@@H](CN(C)Cc2ccncc2)Oc2cc(C#C[C@@H](C)O)ccc2S1(=O)=O,2,-27,75,nt,nt,nt,nt
COc1ccc(S(=O)(=O)N2CCCCN3[C@H](CO)[C@H](c4ccc(C#CCC(C)C)cc4)[C@@H]3C2)cc1,9,-18,?,87,?,41*,67*
CC(C)C#Cc1ccc([C@@H]2[C@@H](C#N)N(C(=O)C3CCC3)[C@H]2CO)cc1,-15,-6,?,101*,77,20,33*
CC(C)CC#Cc1cnc2c(c1)C(=O)N([C@H](C)CO)C[C@@H](C)[C@H](CN(C)C(=O)c1ccc(F)cc1)O2,4,-14,37,nt,nt,nt,nt
O=C(C[C@@H]1CC[C@@H]2[C@H](COC[C@@H](O)CN2Cc2cc(F)ccc2F)O1)N1CCc2ccccc2C1,-5,-59,65,nt,nt,nt,nt
N#C[C@H]1[C@@H](c2ccc(C#CC3CC3)cc2)[C@H](CO)N1C(=O)c1cccc(F)c1,12,-61,94,nt,nt,nt,nt
N#C[C@H]1[C@@H](c2ccc(C#CC3CC3)cc2)[C@H](CO)N1S(=O)(=O)c1ccccc1,4,-85*,101*,98*,113*,?,53*
N#C[C@@H]1[C@@H](c2ccc(C3=CCCC3)cc2)[C@@H](CO)N1C(=O)NC1CCCC1,-6,27,-17,nt,nt,nt,nt
COc1ccc(CN(C)C[C@H]2Oc3ccc(NC(=O)CCC(F)(F)F)cc3C(=O)N([C@@H](C)CO)C[C@H]2C)cc1,-1,2,nt,nt,nt,nt,nt
